We go through 14 compounds from PubChem BioAssay (NCI).

This is part of a sample that, as a whole, favours compounds with a hit. Of some 83,000 tested, about 20% had one in any assay.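 Interpretation: 100, growth as untreated; towards 0, rising growth inhibition; 0, no net growth; 0 to -100, cell death. Compounds scoring below 10 were considered active.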 Unmarked numbers belong to inactive results. Calls of active or inactive are those of the source.

The experiment relates to MDA-MB-468 breast. In words: NCI-60 one-dose screen, 48 h (100 = growth as untreated, 0 = no growth, -100 = all killed). To be noted: 10 µM unless noted.
Regarding `CC(C)COC(=O)NC(C)(C)C`, the growth is 96.5%.

On to `CCCCNC(=O)CC1=C(C)/C(=C/c2[nH]c(-c3ccc[nH]3)cc2OC)N=C1C`, for which the growth is 37.9%.

Regarding `NC(=O)OCCn1cc(-c2nc(-c3c[nH]c4ncccc34)cs2)c2ccccc21`, the growth is 12.4%.

Take `COc1ccc(-c2cc(NC(=O)Nc3ccc(O)cc3)no2)cc1`: the growth was 80.5%.

Turning to `CCOc1c(C#N)c(Nc2ccc(S(N)(=O)=O)cc2)c(C#N)c2nnc(C)n12`, the growth is 105%.

For `O=C1/C(=C/c2cn(-c3ccccc3)nc2-c2ccccc2)SC(=S)N1CCc1ccccc1`, the growth was 103%.

Regarding `Cc1ccc(Nc2nc(-c3cc(O)c(C)c(C)c3O)cs2)cc1`, the growth was 44.5%.

As for `COc1ccc2c(CCCc3ccc(Cl)cc3Cl)c3[n+](cc2c1OC)CCc1cc2c(cc1-3)OCO2`, the growth is -49% (active).

With `CCCCCCCCCCCC(=O)OC(C)C(=O)NCCCC` (centres undefined), the growth is 105%.

`CCOC(=O)/C(=C(\C)N)C1CC(=O)NC1=O` (centres undefined): the growth is 92.3%.

Consider `CS(=O)(=O)c1nccc(-c2c(-c3cccc(OCc4ccccc4)c3)nc3sccn23)n1`, for which the growth was -65.1% (active).

For `Nc1n[nH]c2cccc(C#Cc3cccc(C(=O)Nc4cccc(C(F)(F)F)c4)c3)c12`, the growth was 101%.

Take `CCOC(=O)c1cc(C(=O)c2ccc(O)c(O)c2)n2ccc(-c3ccn4c(C(=O)c5ccc(O)c(O)c5)cc(C(=O)OCC)c4c3)cc12`: the growth is 112%.

Consider `COc1ccc2nc(NCCCNCCO)c3sc4ccc(F)cc4c(=O)c3c2c1`, for which the growth is -31.6% (active).
